Results filed as inconclusive are left out. Active and inactive are the calls of the source. How the source made its calls, unless noted: active means hit-call score of the fitted dose curve at least 0.9, where 1 is the maximum; inactive means score below 0.9.

Test [1] is described as follows: ACEA_ER_80hr: ACEA Biosciences xCELLigence Real-Time Cell Analysis on Estrogen Receptor Agonism for Proliferation (AID 2282667; active means hit-call score of the fitted dose curve at least 0.9, where 1 is the maximum). Conditions: T47D proliferation, impedance (xCELLigence), 80 h. The method in brief: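 Real-time electrical impedance tracked growth of the human breast line T47D, with the 80 h post-dosing value used. Dosing spanned eight 1:4 steps down from a 100 uM final top concentration, run in duplicate.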

Test [2] is described as follows: ATG_CRE_CIS: Attagene CIS-FACTORIAL HepG2 Assay for human cAMP Responsive Element (CRE) binding protein 3 (AID 2282926). Conditions: HepG2 CRE cis-reporter, Attagene multiplexed mRNA; actives raise or lower the signal. The method in brief: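 Assay format: transient reporter transfection of HepG2, 24 h treatment, total RNA isolation with DNase I step. Reporter abundance read by fluorescence after PCR and capillary separation; DMSO-normalised gain or loss fitting.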

In test [3] the target is CCAAT/enhancer-binding protein beta (Homo sapiens) (UniProt P17676). The experiment in a line: ATG_C_EBP_CIS: Attagene CIS-FACTORIAL HepG2 Assay for human CCAAT/Enhancer Binding Protein (C/EBP) beta (AID 2282927). As to conditions: HepG2 Attagene cis-factorial transcription factor reporter; actives raise or lower the signal. The method in brief: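 Changes in reporter mRNA, rather than exogenous chimeric receptor activity, reflect native C/EBP signalling in transfected HepG2 cells dosed for 24 h; transcripts are detected by RT-PCR and capillary electrophoresis.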
Sequence of CCAAT/enhancer-binding protein beta (Homo sapiens) (P17676 whole entry, looked up): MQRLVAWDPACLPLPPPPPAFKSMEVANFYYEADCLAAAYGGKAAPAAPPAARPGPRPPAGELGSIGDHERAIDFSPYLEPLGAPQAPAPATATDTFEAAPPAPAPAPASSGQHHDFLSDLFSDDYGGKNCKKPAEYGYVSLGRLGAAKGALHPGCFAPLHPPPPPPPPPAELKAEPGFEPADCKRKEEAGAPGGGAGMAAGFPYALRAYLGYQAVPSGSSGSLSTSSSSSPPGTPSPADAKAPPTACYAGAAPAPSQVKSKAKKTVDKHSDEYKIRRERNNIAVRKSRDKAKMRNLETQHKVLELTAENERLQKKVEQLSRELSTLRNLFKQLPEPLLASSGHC

Test [4] can be described thus: ATG_CMV_CIS: Attagene CIS-FACTORIAL HepG2 Assay for human CMV (Internal Marker) (AID 2282928).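 Further: endpoint acts as a background internal control marker rather than a target.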 Conditions: HepG2 CMV promoter reporter, transcription factor profiling; actives raise or lower the signal. An outline of the steps:
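Reporter transcripts from transfected HepG2 cells are isolated after 24 h of chemical dosing, reverse-transcribed and amplified. Fragments labeled with 6-FAM are cut with HpaI and quantified by capillary electrophoresis; DMSO defines baseline.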

Test [5] is described as follows: ATG_DR4_LXR_CIS: Attagene CIS-FACTORIAL HepG2 Assay for human Liver X Receptor (LXR), DR4 submotif (AID 2282929). As to conditions: HepG2 Attagene DR4 cis-reporter, mRNA transcription; actives raise or lower the signal. The method in brief:
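Measures endogenous transcription factor activity via a DR4-driven reporter transcript in human HepG2 cells. Compounds incubated 24 h; mRNA quantified by RT-PCR and capillary electrophoresis, analysed as gain or loss of signal versus DMSO.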

Test [6] deals with Aryl hydrocarbon receptor (Homo sapiens) (UniProt P35869). Briefly: ATG_Ahr_CIS: Attagene CIS-FACTORIAL HepG2 Assay for human Aryl Hydrocarbon Receptor (Ahr) (AID 2282930). As to conditions: HepG2 AhR cis-factorial reporter transcription; actives raise or lower the signal. The method in brief: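 HepG2, transient MRTU (cis) transfection, 24 h exposure. RNA → cDNA → PCR → 6-FAM primer extension → HpaI 2 h 37 C → CE. Fit: bidirectional, DMSO baseline.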
Sequence of Aryl hydrocarbon receptor (Homo sapiens) (P35869 whole entry, looked up): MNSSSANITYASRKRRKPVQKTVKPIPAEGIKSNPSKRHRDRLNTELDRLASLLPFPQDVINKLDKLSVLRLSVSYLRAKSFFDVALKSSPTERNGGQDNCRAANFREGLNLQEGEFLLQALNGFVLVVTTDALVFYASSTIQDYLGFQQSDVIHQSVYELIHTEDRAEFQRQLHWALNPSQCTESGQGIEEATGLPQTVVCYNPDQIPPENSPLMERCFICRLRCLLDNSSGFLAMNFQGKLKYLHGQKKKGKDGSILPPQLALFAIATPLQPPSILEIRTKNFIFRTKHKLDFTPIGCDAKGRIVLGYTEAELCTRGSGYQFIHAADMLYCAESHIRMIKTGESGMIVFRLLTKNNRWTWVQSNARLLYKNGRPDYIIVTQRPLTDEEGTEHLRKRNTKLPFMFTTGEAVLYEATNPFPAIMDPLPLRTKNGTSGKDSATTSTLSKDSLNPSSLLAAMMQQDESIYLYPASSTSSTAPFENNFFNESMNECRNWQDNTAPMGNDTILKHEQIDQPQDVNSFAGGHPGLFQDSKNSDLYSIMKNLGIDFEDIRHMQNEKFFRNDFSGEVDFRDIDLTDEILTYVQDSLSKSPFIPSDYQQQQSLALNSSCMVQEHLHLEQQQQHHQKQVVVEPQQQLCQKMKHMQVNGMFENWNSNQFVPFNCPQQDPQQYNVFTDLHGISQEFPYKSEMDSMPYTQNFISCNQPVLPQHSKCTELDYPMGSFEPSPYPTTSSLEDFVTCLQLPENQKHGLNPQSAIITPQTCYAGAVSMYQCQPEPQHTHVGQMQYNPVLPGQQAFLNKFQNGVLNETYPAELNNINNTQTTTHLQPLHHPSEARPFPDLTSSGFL

Test [7] can be described thus: ATG_AP_1_CIS: Attagene CIS-FACTORIAL HepG2 Assay for human Activator Protein 1 (AP-1) (AID 2282931). Conditions: HepG2 Attagene cis-factorial AP-1 reporter mRNA; actives raise or lower the signal. An outline of the steps: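 Bidirectional concentration-response fitting against DMSO controls. Underlying signal: reporter mRNA from cis-promoter constructs in transiently transfected HepG2, measured after 24 h by RT-PCR and capillary electrophoresis.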

Test [8] can be described thus: ATG_AP_2_CIS: Attagene CIS-FACTORIAL HepG2 Assay for human Activator Protein 2 (AP-2) (AID 2282932). Conditions: HepG2 AP-2 cis-reporter, Attagene transcription factor profiling; actives raise or lower the signal. An outline of the steps:
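Transiently transfected HepG2 cells are exposed to chemical for 24 h. Reporter transcripts are then measured as fluorescence following RT-PCR and capillary separation, and gain- or loss-of-signal is fitted relative to DMSO.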

Test [9] has as its target Transcription factor E2F1 (Homo sapiens) (UniProt Q01094). Briefly: ATG_E2F_CIS: Attagene CIS-FACTORIAL HepG2 Assay for human E2F Transcription Factor 1 (AID 2282935). As to conditions: HepG2 Attagene cis-reporter, E2F reporter RNA transcripts; actives raise or lower the signal. The method in brief:
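Fluorescent RT-PCR products, digested with HpaI for 2 h at 37 C, are separated by capillary electrophoresis. Source RNA comes from transfected HepG2 cultures treated for 24 h.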

Test [10] can be described thus: ATG_E_Box_CIS: Attagene CIS-FACTORIAL HepG2 Assay for human Enhancer Box (E-box) (AID 2282936). As to conditions: HepG2 E-box cis-reporter transcription, actives raise or lower the signal. The method in brief:
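Fluorescent reporter fragments separated by capillary electrophoresis gave the signal; mRNA came from HepG2 cells transfected with cis-element reporters and treated 24 h. Curves fitted bidirectionally relative to DMSO controls.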

Test [11] can be described thus: ATG_M_61_CIS: Attagene CIS-FACTORIAL HepG2 Assay for M61 Transcription Factor (Internal Marker) (AID 2282937). Conditions: HepG2 Attagene CIS-FACTORIAL M61 internal marker reporter; actives raise or lower the signal. An outline of the steps:
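Fluorescence from labelled cDNA fragments, separated by capillary electrophoresis, quantifies reporter induction. HepG2 cells bearing transiently transfected cis-promoter MRTUs were incubated with test chemical for 24 h; DMSO defined baseline for gain/loss fitting.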

The nature of test [12]: ATG_EGR_CIS: Attagene CIS-FACTORIAL HepG2 Assay for human Early Growth Response 1 (EGR1) (AID 2282938). Conditions: HepG2 Attagene CIS-FACTORIAL EGR reporter mRNA; actives raise or lower the signal. The method in brief:
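Cell-based multiplex transcription assay: HepG2 carrying transfected cis-element reporter units, 24 h chemical treatment. Fluorescence from capillary electrophoresis of RT-PCR products gives mRNA levels; fitting is bidirectional relative to DMSO.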

Test [13] is described as follows: ATG_M_19_CIS: Attagene CIS-FACTORIAL HepG2 Assay for M19 Transcription Factor (Internal Marker) (AID 2282939). As to conditions: HepG2 Attagene CIS-FACTORIAL M19 internal marker reporter; actives raise or lower the signal. An outline of the steps: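 HepG2 cells transiently transfected with cis-regulated multiple reporter transcription units were dosed for 24 h; reporter mRNA was quantified by RT-PCR, 6-FAM primer-extension labelling, HpaI digestion and capillary electrophoresis, with bidirectional fitting against DMSO baseline.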

Test [14] in a line: ATG_ERE_CIS: Attagene CIS-FACTORIAL HepG2 Assay for Estrogen Response Element (ERE) (AID 2282940). As to conditions: HepG2 ERE cis-reporter, Attagene RNA transcript; actives raise or lower the signal. An outline of the steps:
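HepG2 cells transiently transfected with cis-promoter-driven multiplexed reporter transcription units report endogenous TF activity. After 24 h compound exposure, reporter mRNA is quantified by RT-PCR with capillary electrophoresis fluorescence; bidirectional fitting versus DMSO baseline.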

Test [15] is described as follows: ATG_Ets_CIS: Attagene CIS-FACTORIAL HepG2 Assay for human Erythroblast Transformation Specific (ETS) (AID 2282941). Conditions: HepG2 ETS cis-reporter transcription, actives raise or lower the signal. The method in brief:
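Bidirectional fit versus DMSO of reporter mRNA signal, detected by RT-PCR and capillary electrophoresis in HepG2 cells transiently transfected with cis-element reporters and dosed 24 h.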

Test [16] has as its target Hepatocyte nuclear factor 3-beta (Homo sapiens) (UniProt Q9Y261). Briefly: ATG_FoxA2_CIS: Attagene CIS-FACTORIAL HepG2 Assay for human Forkhead box A2 (FOXA2) (AID 2282942). Conditions: HepG2 cis-reporter transcription factor activity, 24 h; actives raise or lower the signal. The method in brief: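 In transiently transfected human HepG2 cells, promoter-driven reporter mRNA levels after 24 h chemical exposure are determined via RT-PCR with capillary electrophoresis. DMSO serves as baseline for bidirectional fitting.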

Test [17] can be described thus: ATG_FoxO_CIS: Attagene CIS-FACTORIAL HepG2 Assay for human Forkhead box O (FoxO) (AID 2282943). As to conditions: HepG2 Attagene cis-reporter, FoxO element, mRNA; actives raise or lower the signal. An outline of the steps: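 Human hepatoma HepG2 cells carry transiently introduced reporter transcription units controlled by cis promoter elements. Chemical treatment lasted 24 h, and mRNA signal was compared with DMSO.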

Test [18] is described as follows: ATG_GATA_CIS: Attagene CIS-FACTORIAL HepG2 Assay for human GATA Binding Protein (AID 2282944). As to conditions: HepG2 GATA cis-element reporter, Attagene multiplex mRNA; actives raise or lower the signal. The method in brief: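 HepG2 cells transiently transfected with multiplexed cis-element reporter units reflecting endogenous transcription factor activity; reporter mRNA measured after 24 h dosing by RT-PCR, 6-FAM labeling, HpaI digestion and capillary electrophoresis. Bidirectional fitting versus DMSO baseline.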

Test [19] is described as follows: ATG_BRE_CIS: Attagene CIS-FACTORIAL HepG2 Assay for human Bone Morphogenetic Protein (BMP) Response Element (BRE) (AID 2282933). As to conditions: HepG2 BMP response element reporter, Attagene transcription factor profiling; actives raise or lower the signal. An outline of the steps: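 HepG2 cells transiently transfected with multiplexed cis-element reporter units were dosed with chemical for 24 h. Reporter mRNA was measured by RT-PCR with fluorescent labelling, HpaI digestion and capillary electrophoresis; bidirectional fitting relative to DMSO.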

Test [20] concerns the target Retinoic acid receptor alpha (Homo sapiens) (UniProt P10276). Briefly: ATG_DR5_RAR_CIS: Attagene CIS-FACTORIAL HepG2 Assay for human Retinoic Acid Receptor Alpha (RARE), DR5 submotif (AID 2282934). As to conditions: HepG2 Attagene cis-factorial RARE DR5 reporter, mRNA; actives raise or lower the signal. The method in brief:
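HepG2, transient cis-reporter transfection, 24 h exposure. mRNA readout: RT-PCR, FAM label, HpaI cut, capillary electrophoresis. DMSO baseline, gain/loss fitting.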

Sequence of Transcription factor E2F1 (Homo sapiens) (Q01094 whole entry, looked up): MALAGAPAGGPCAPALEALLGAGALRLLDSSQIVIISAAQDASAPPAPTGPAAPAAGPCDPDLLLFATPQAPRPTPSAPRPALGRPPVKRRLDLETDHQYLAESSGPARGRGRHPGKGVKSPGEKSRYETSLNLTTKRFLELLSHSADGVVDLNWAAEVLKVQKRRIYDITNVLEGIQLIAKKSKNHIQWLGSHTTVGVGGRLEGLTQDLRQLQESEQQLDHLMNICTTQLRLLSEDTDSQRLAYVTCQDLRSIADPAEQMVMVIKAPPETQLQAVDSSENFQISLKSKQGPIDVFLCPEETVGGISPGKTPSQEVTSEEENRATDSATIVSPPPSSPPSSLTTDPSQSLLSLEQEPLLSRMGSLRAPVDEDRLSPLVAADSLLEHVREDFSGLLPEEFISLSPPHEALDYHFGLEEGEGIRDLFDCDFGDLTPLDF
Sequence of Retinoic acid receptor alpha (Homo sapiens) (P10276 whole entry, looked up): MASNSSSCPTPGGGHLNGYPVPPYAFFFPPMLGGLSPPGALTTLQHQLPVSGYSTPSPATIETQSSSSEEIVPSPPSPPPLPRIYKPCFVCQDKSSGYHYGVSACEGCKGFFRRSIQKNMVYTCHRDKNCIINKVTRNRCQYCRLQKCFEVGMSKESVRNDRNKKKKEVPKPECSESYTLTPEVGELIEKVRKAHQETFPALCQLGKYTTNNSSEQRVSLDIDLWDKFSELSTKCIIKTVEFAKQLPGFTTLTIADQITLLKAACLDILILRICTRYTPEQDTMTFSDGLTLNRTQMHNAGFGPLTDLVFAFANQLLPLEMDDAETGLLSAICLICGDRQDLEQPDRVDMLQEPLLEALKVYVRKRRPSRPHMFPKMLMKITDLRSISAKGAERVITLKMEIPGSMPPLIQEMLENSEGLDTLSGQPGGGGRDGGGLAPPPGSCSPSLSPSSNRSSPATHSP
Sequence of Hepatocyte nuclear factor 3-beta (Homo sapiens) (Q9Y261 whole entry, looked up): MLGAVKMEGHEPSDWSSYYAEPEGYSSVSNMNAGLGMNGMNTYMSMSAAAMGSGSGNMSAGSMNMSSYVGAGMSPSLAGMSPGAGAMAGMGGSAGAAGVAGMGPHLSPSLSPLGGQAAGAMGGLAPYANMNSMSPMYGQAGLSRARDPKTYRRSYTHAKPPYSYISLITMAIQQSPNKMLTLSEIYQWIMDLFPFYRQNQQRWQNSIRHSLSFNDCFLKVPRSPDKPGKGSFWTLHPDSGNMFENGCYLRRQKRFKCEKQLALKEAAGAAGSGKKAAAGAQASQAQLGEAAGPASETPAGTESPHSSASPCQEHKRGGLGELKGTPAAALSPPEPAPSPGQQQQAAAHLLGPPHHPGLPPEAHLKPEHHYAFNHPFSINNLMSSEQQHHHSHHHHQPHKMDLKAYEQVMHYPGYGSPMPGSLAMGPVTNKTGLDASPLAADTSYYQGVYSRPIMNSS

The term AC50 denotes the concentration at which the activity in the assay is half-maximal. `C=CCCCCCCCCO`: the call in test [1], in [2], in test [3], in test [4], in [5] and in test [7] was inactive. Further, the outcome in test [8], in test [9], in test [10], in test [11], in test [12] and in test [13] was inactive. The outcome in test [14], in test [15], in [16], in test [17] and in [18] was inactive. In addition, in test [6], the AC50 is 29.3 µM (active).
For the compound `CCCCC1CCC(=O)O1` (stereo not given), the compound was called inactive in test [1], in [2], in [3], in test [4], in test [5] and in test [6]. The outcome in test [8], in [19], in test [20], in [9], in test [10] and in test [11] was inactive. Moreover, the result in test [12], in test [13], in test [14], in test [15], in test [16] and in test [17] was inactive. Further, in test [18], the compound was called inactive.
Turning to `N#Cc1ccc(C2CCCc3cncn32)cc1` (stereo not given), the AC50 is 0.829 µM (active) in test [1] and 25.4 µM (active) in test [14]. In addition, the call in test [2], in [3], in [4], in test [5], in test [6] and in [8] was inactive. In addition, the compound was called inactive in test [20], in test [9], in test [10], in test [11], in [12] and in test [13]. Besides, the compound was called inactive in test [15], in test [16] and in test [18].
Regarding `C[Si]1(C)O[Si](C)(C)O[Si](C)(C)O[Si](C)(C)O[Si](C)(C)O1`, the compound was classed as inactive in test [1], in test [2], in test [3], in [4], in test [6] and in test [8]. Also, the call in test [19], in test [20], in [9], in test [10], in test [11] and in test [12] was inactive. Moreover, the result in test [13], in test [14], in [15], in test [16], in test [17] and in test [18] was inactive. Moreover, the AC50 in test [5] is 36.2 µM (active).
As to `CC(=O)CC(=O)Nc1ccccc1C`, the compound was called inactive in test [1], in test [2], in test [3], in test [4], in test [5] and in [6]. The call in test [7], in test [8], in test [20], in test [9], in [11] and in test [12] was inactive. In addition, the outcome in test [13], in [14], in test [15], in test [16], in [17] and in test [18] was inactive.
As to `CC(C)COC(=O)CC(C(=O)OCC(C)C)S(=O)(=O)O` (stereo not given), the call in test [1], in [2], in test [3], in test [4], in test [5] and in test [6] was inactive. Moreover, the compound was called inactive in test [8], in test [19], in test [20], in [9], in test [10] and in test [11]. Besides, the outcome in test [12], in test [13], in test [14], in [15], in [16] and in test [18] was inactive.
On to `CC1CC(=O)CC(C)(C)C1` (stereo not given), for which the call in test [1], in test [2], in [3], in [4], in [5] and in test [6] was inactive. Further, the call in [8], in [20], in [9], in test [10], in test [11] and in [12] was inactive. In addition, the outcome in test [13], in test [14], in test [15], in test [16], in test [17] and in test [18] was inactive.
`O=C(O)c1ccc2c(c1)C(=O)OC2=O`: the compound was classed as inactive in test [1], in test [2], in test [3], in test [4], in test [5] and in [6]. The outcome in test [8], in [19], in [20], in test [9], in [10] and in [11] was inactive. Besides, the result in [13], in test [14], in test [15], in test [16], in [17] and in test [18] was inactive.

The values are drawn from PubChem BioAssay (EPA / NIEHS).
